Rows were chosen to be rich in hits. Some 19% of all compounds tested hit in one or more screens of this group.
HT1080-NT tox = kills 2HG-producing HT-1080-NT fibrosarcoma cells; Potency, µM (titrated, usually from 46.1 µM), inactives show top-dose activity, negative = less viability, actives largely listed as cytotoxic; hit rate 1.6% among 360,000; AID 686970; HT-1080-NT fibrosarcoma viability, CellTiter-Glo ATP luminescence, 48 h;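 note: NT is the 2HG producing partner of a matched IDH1 knockdown line; potency is the fitted concentration of half-maximal effect; 0% = DMSO-treated cells and -100% = media-only wells without cells; nearly all actives have a fitted effect of over 55% in size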
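HT-1080-NT fibrosarcoma cells (2HG-overproducing), 750 cells/well in RPMI with 5% FBS, dosed after 2 h and incubated 48 h at 37C. CellTiter-Glo luminescence normalized to DMSO and no-cell wells; concentration-response curves fitted and classed.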
IL1B secr inh = inflammasome signaling inhibition, IL-1 beta readout | THP-1 LPS/ATP IL-1B secretion, AlphaLISA, 16 h; hits give low values | activity change, % at 57.5 µM | hit rate 4.7% among 360,000 | AID 743279; in the data active = activity change below about -50%; inconclusive = mostly about -30% to -49%
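THP-1 cells pretreated 1 hr with compounds (up to 57.5 uM final), then stimulated with LPS (250 ng/mL final) plus ATP (1.25 mM final); secreted IL-1B measured by AlphaLISA after 16 hr, decreased signal indicating inhibition.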
DT40 TDP1 CPT = DT40-hTDP1 cell growth loss with CPT; chicken DT40 Tdp1-/-;hTDP1 cells + 20 nM CPT, ATP luminescence, 48 h; hit rate 12% among 420,000; Potency, µM (top dose mostly 46.2 µM), inactives show at the top dose activity change, negative = growth inhibition, hits mostly inhibitors; note: potency is the fitted concentration of half-maximal effect; nearly all actives have a fitted effect of over 55% in size
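Chicken DT40 Tdp1-/- cells complemented with human TDP1, 400 cells/well, exposed to compounds plus 20 nM camptothecin for at least 48 h at 37 C; viability read as ATP content by CellTiter-Glo luminescence.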
HT1080 IDH1KD tx = toxicity to HT-1080 IDH1 knockdown cells (counter line) | HT-1080 IDH1 knockdown viability, ATP luminescence, 48 h | AID 686971 | Potency, µM (highest dose often 46.1 µM), without a hit: at the top dose activity, negative = toxicity, most hits filed as cytotoxic | hit rate 2% among 360,000;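 note: potency is the fitted concentration of half-maximal effect; 0% = DMSO wells and -100% = cell-free medium wells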
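After a 2 h attachment period, IDH1KD HT-1080 cells took pin-transferred compound for 48 h at 37 °C; ATP-based luminescence after 10 min room-temperature reagent incubation reported viability.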
DT40 TDP1 no CPT = qHTS for Inhibitors of human tyrosyl-DNA phosphodiesterase 1 (TDP1): qHTS in cells in absence of CPT. DT40 Tdp1-/- hTDP1 cells, no CPT, ATP luminescence, 48 h. Potency, µM (series often up to 46.2 µM), without a hit: at the top dose activity change, negative = growth inhibition, hits mostly inhibitors. hit rate 15% among 420,000; note: potency is the fitted concentration of half-maximal effect; nearly all actives have a fitted effect of over 55% in size
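Cells were dispensed at 400 per well, compounds added by pin tool, plates incubated ≥48 hr at 37 °C, then CellTiter-Glo added for 30 min at room temperature before luminescence reading. Line: DT40 Tdp1-/- complemented with hTDP1; camptothecin omitted.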
Starred values were filed as active, the others as inactive; i = inactive; ? = inconclusive; / = no result shown. Unless noted, calls come from the whole dose curve; as a rule, active = well fitted curve in the direction sought with a large enough effect; inconclusive = small, poorly fitted or top-dose-only effect, or another doubt; inactive = no such curve, though single readings can be large; an effect the other way counts as inactive or inconclusive. Unless noted, % is set by controls: 0 for no effect and ±100 for the full control effect.

SMILES	HT1080-NT tox	IL1B secr inh	DT40 TDP1 CPT	HT1080 IDH1KD tx	DT40 TDP1 no CPT
COc1cccc(C2CC(=O)Nc3cc4c(cc32)OCCO4)c1OC (centres undefined)	/	/	21µM*	/	18µM*
N#Cc1ccccc1-c1ccc2ncnc(NCCN3CCOCC3)c2c1	/	/	?	/	1%
COc1cc2c(cc1OC)n(CC(=O)NC1CCCCCC1)n1c(C)cc(=O)nc21	10%	-13	-20%	-1%	-1%
CCOc1ccc(Oc2ccc(NC(=O)CSc3nncn3C)cc2)cc1	-10%	-5	-11%	-18%	-9%
Cc1oc2cc([N+](=O)[O-])c(O)c([N+](=O)[O-])c2c1C(=O)c1ccc(Cl)cc1	-18%	0	23µM*	-22%	?
Cc1cccc(C)c1NC(=O)Cn1nnc(C(=O)Nc2c(C)cccc2C)c1N	/	/	4%	/	-15%
O=C1Nc2ccc(I)cc2/C1=C/c1cc(Br)c(O)c(Br)c1	/	/	13µM*	/	?
O=C(NCCc1ccc(Cl)cc1)C(=O)NCC(c1ccco1)S(=O)(=O)c1ccccc1 (centres undefined)	/	/	-10%	/	-9%
O=C(O)CCC(CNS(=O)(=O)c1ccccc1)C(F)(F)F (centres undefined)	17%	-1	29%	29%	-4%
COc1ccc(N2CCN(CC(O)COc3c(OC)cccc3OC)CC2)cc1 (centres undefined)	1%	7	-21%	15%	?
NC(=O)CSc1oc(-c2cccs2)nc1S(=O)(=O)c1ccc(Br)cc1	/	/	-14%	/	?
C[C@@]12C(=O)N(c3cccc(F)c3)C(=O)N1[C@H](c1ccc(Cl)cc1)[C@@H]1C(=O)N(C3CCCCC3)C(=O)[C@@H]12	?	-12	?	-24%	-23%
COc1cc(CN2CCN(C(=O)c3ccc(-c4ccccc4)cc3)CC2)cc(OC)c1OC	-22%	-19	21µM*	-23%	26µM*
COc1cccc(-c2cccc(-c3nc(C(=O)NCCCN4CCOCC4)cc4c3[C@H](CCO)N(S(=O)C(C)(C)C)C4)c2)c1 (some centres undefined)	-1%	-13	?	-1%	18µM*
O=C(Cc1cccc(C(F)(F)F)c1)Nc1cccc(S(=O)(=O)N2CCCC2)c1	-1%	2	16µM*	3%	?
C=C(CCO)C1=CCN(S(=O)C(C)(C)C)[C@@H]1CCO (some centres undefined)	-1%	12	-3%	-1%	-4%
CCOC(=O)[C@]12CCC=C1N(CCC1=CCCCC1)C(=O)[C@H](CC(=O)N1CCN(C(=O)c3ccco3)CC1)C2	17%	-3	?	10%	?
O=C(Cn1c(-c2cccs2)cc2ccccc21)NCCCN1CCN(c2ccccc2F)CC1	/	/	23µM*	/	16µM*
Cc1onc(-c2ccccc2Cl)c1C(=O)Nc1sc2c(c1C(N)=O)CCC(C)C2 (centres undefined)	-4%	-51*	7%	-14%	-30%
CC(=O)OCC1OC(n2cnc3c(Cl)nc(Cl)nc32)C(OC(C)=O)C1OC(C)=O (centres undefined)	/	/	?	/	21µM*
O=C(COc1ccccc1)Nc1ccc2nc(SCC(=O)N3CCCC3)sc2c1	/	/	?	/	23µM*
Cc1nc2ccccc2n1CCC(=O)Nc1cccc(F)c1	-4%	8	?	-4%	?
CCOC(=O)C1(C)CCN1C(=O)c1ccc(SC(F)(F)F)cc1 (centres undefined)	1%	14	18µM*	-1%	?
COc1cc(NC(=O)c2cc3cc4ccc(OC)c(Cl)c4nc3s2)cc(OC)c1	/	/	-27%	/	-21%
Cc1cccc(C)c1OCC(=O)NCC1COc2ccccc2O1 (centres undefined)	0%	-8	-4%	0%	?
SMILES	HT1080-NT tox	IL1B secr inh	DT40 TDP1 CPT	HT1080 IDH1KD tx	DT40 TDP1 no CPT
COCCNC(=S)N/N=C(\C)c1ccccc1F	13%	-12	?	21%	?
O=C(Cc1ccccc1)Nc1ccc2[nH]ncc2c1	-15%	-58*	-5%	-22%	5%
CC(=O)N1CCN(c2ccc(Nc3ncnc4c3oc3ccccc34)cc2)CC1	-18%	-81*	15µM*	?	10µM*
CCOC(=O)Cc1csc(NC(=O)CN2CCCCC2)n1	-7%	-4	-34%	-4%	-14%
O=C(O)c1sccc1Oc1ccc(NS(=O)(=O)c2ccccc2)cc1	17%	13	26%	9%	-5%
O=S(=O)(Nc1ccc(-c2ccc3nncn3n2)cc1)c1cccc(F)c1	0%	6	-25%	-12%	-18%
Cc1ccc2oc(-c3ccc(Cl)c(NC(=O)c4cc5ccccc5o4)c3)nc2c1	/	/	8%	/	-15%
COc1ccc(C2=NS(=O)(=O)N(C)C(C(=O)Nc3ccc(OC)c(OC)c3)=C2)cc1	1%	9	?	1%	16µM*
Cc1ccsc1C(=O)N1CC(=O)Nc2ccccc21	?	-20	?	18µM*	23µM*
COc1ccc(NC(=O)C2=CC(c3ccc(C)cc3)=NS(=O)(=O)N2C)cc1OC	1%	1	23µM*	-2%	21µM*
CCOC(=O)C1(Cc2cccc(Cl)c2)CCCN(C(=O)c2cc(CC)on2)C1 (centres undefined)	4%	i	?	3%	16µM*
Cc1cccc(C)c1N(CC(=O)NCc1ccccc1)C(=O)c1csnn1	-1%	-20	7%	9%	-1%
NC(=O)c1ccc(NC(=O)COC(=O)c2c3c(nc4ccccc24)/C(=C\c2cccs2)CCC3)cc1	-11%	-5	?	-5%	21µM*
CC(Cc1ccccc1)=NNc1ccc([N+](=O)[O-])cc1[N+](=O)[O-]	?	-8	16µM*	-18%	7.3µM*
CC(C)c1ccc2occ(CC(=O)Nc3cccc(C(F)(F)F)c3)c2c1	/	/	?	/	29µM*
Cc1cc(Cl)ccc1NC(=O)C1CCCN(c2nnc(C)c3c(C)n(-c4ccccc4)nc23)C1 (centres undefined)	/	/	6%	/	-14%
C=C1[C@H]2O[C@H]2[C@@H](OC(C)=O)[C@@]2(C)[C@@H](OC(C)=O)C[C@@H](OC(C)=O)[C@@](C)(O)[C@@H]2[C@@H](OC(C)=O)[C@@]2(O)[C@@H](C)C(=O)O[C@H]2[C@H]1Cl	16%	3	-7%	10%	-15%
CN(Cc1ccco1)S(=O)(=O)c1csc(C(N)=O)c1	4%	20	6%	12%	-2%
CCOc1ccc2nc(CN3CCN(Cc4ccccc4OCC)C(CCO)C3)ccc2c1 (centres undefined)	-18%	-70*	23µM*	?	26µM*
O=C(CSCc1ccc(F)cc1)N1CCN(c2ccc(Cl)cc2)CC1	/	/	16µM*	/	21µM*
COC(=O)c1cc(Cl)c(NC(=O)c2ccc(C(C)(C)C)cc2)cc1OC	?	22	26µM*	11µM*	18µM*
